# Data as given in ChEMBL document CHEMBL3433997, “St. Jude Leishmania screening dataset” (2016).
# What was measured:
# Format in all cases: functional
# [1] = molecular target: Solute carrier family 2, facilitated glucose transporter member 1 (Homo sapiens) (UniProt P11166); assay: ST_JUDE_LEISH: Cytotoxicity at 2uM final concentration against transgenic Leishmania Mexicana promastigotes LmGLUT1 that are glucose transport deficient and complemented with the human glucose transporter GLUT1. Activity is measured by DNA content using SYBR green in vitro
# [2] = molecular target: Hexose transporter 1 (Plasmodium falciparum) (UniProt O97467); assay: ST_JUDE_LEISH: Cytotoxicity at 2uM final concentration against transgenic Leishmania Mexicana promastigotes LmPfHT that are glucose transport deficient and complemented with the Plasmodium falciparum hexose transporter. Activity is measured by DNA content using SYBR green in vitro
# [3] = molecular target: Glucose transporter (Leishmania mexicana) (UniProt O61059); assay: ST_JUDE_LEISH: Cytotoxicity at 2uM final concentration against transgenic Leishmania Mexicana promastigotes LmGT2 that are glucose transport deficient and complemented with the L. Mexicana glucose transporter 2. Activity is measured by DNA content using SYBR green in vitro
# Sequence of Solute carrier family 2, facilitated glucose transporter member 1 (Homo sapiens) (P11166 whole entry): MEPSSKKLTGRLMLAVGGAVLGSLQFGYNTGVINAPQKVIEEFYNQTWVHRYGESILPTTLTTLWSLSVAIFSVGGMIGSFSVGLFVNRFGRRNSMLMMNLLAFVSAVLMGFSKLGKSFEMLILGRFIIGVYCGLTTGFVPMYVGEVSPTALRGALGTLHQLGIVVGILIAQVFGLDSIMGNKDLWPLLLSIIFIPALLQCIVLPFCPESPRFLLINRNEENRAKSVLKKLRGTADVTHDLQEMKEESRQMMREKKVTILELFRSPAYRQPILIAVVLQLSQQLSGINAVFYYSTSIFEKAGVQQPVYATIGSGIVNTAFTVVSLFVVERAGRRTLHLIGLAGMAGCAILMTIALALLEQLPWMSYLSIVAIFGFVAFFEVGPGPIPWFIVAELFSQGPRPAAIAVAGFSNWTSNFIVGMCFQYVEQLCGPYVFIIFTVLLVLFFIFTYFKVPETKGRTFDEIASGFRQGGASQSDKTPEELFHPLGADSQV
SMILES,inhibition [1],inhibition [2],inhibition [3]
CCN(CC)S(=O)(=O)c1ccc(CCOCCCCCNCC(O)c2cc(Cl)c(N)c(Cl)c2)s1 (configuration not stated),2.8%,-2.21%,1.26%
CCOc1ccc(OCC(=O)Nc2nc(-c3ccc(OC)cc3)c(C)s2)cc1,0.75%,1.74%,1.45%
CCCCOC(=O)[C@H](CCC)NC(=O)c1ccc(NS(=O)(=O)c2ccc3nc(N)[nH]c(=O)c3c2)cc1,0.2%,-1.82%,0.77%
Oc1ccc(-c2cc(-c3ccc(O)cc3)nc(-c3ccccc3)n2)cc1,2.51%,1.53%,0.82%
N=C(N)Nc1ccc(NC(=O)Nc2ccc(NC(=N)N)cc2)cc1,0.9%,0.77%,0.04%
Cc1nc(C)c(-c2ccc(-c3ccc(F)cc3)cc2)c(O)c1Br,0.18%,-0.09%,-1.77%
CN1CCN(c2ccc(Nc3ncc(C#N)c(Nc4ccccc4C(N)=O)n3)cc2)CC1,75.6%,81.4%,55.1%
CC(C)(CNCc1ccc(OC(F)(F)F)cc1)c1nc(-c2ccc(Cl)c(O)c2)c(-c2ccncc2)[nH]1,-0.48%,0.11%,6.94%
CCNc1cc(-c2cccc(OC)c2)nc(Nc2ccc(F)cc2)n1,7.43%,7.1%,2.87%
CC(CN(C)C)C(=O)Nc1cccc(-c2ccc(-c3nc4cc(F)ccc4[nH]3)s2)c1 (configuration not stated),3.85%,2.55%,4.47%
CC(C)NCc1ccc(-c2ccc(NC(=O)c3ccc(C#N)cc3)cc2)cc1,3.05%,3.73%,4.89%
COc1cc(C(=O)N2CCOC(CCN3CCC[C@H]3C(=O)Nc3ccccc3)(c3ccc(Cl)c(Cl)c3)C2)cc(OC)c1OC (some centres not stated),6.58%,5.14%,2.89%
OC(CNc1cccc(Cl)c1)Cn1c2ccc(Cl)cc2c2cc(Cl)ccc21 (configuration not stated),3.75%,1.59%,2.34%
N#Cc1ccc(CN2CCCN(Cc3cccc(NC(=O)c4cc5ccccc5s4)c3)CC2)cc1,-0.46%,-0.58%,-1.54%
O=C(Nc1ccc(N2CCC(Nc3ccccn3)CC2)cc1)c1cnc(Cl)c(Cl)c1,18%,10.4%,4.85%
CCCc1ccc(Nc2nc(C)cc(N(CC)CCCN3CCCCC3)n2)cc1,-3.11%,-2.14%,0.52%
Cc1ccc2sc(N(CCCn3ccnc3)C(=O)c3ccco3)nc2c1C,0.64%,2.76%,2.79%
CC1CCN(CC[C@H]2CCCN2S(=O)(=O)c2cccc(NC(=O)c3ccc(-c4ccccc4)cc3)c2)CC1,3.61%,1.72%,-0.42%
CC(C)(C)OC(=O)NCc1ccc(Nc2nnc(-c3cccc(C(=O)NCc4cc(C(F)(F)F)cc(C(F)(F)F)c4)c3)o2)cc1,7.94%,7.58%,5.41%
O=C(Nc1ccc(Cl)cc1)Nc1ccc(Cn2ncc(N3CCCNCC3)c(Cl)c2=O)cc1,2.02%,5.96%,2.56%
Cc1ccccc1C1CCN(c2ncc(C(=O)Nc3ccccc3)cc2Cl)CC1,0.8%,0.4%,-6.29%
COc1cc(Cc2cnc(N)nc2N)cc(OCCCC#N)c1OC,0.61%,-1.21%,-1.3%
CCOc1c(CNCCCNc2nc3ccccc3[nH]2)cc(Br)cc1OC,2.6%,-3.13%,4.2%
CCCCc1cc(NCc2ccncc2)nc(Nc2cccc(OC)c2)n1,21.4%,10.9%,3.45%
